Only some compounds are listed: those with a hit (about 28% of all), similar ones and a draw of the others.
Mac1 fbg inh: blocks human CD11b/CD18 adhesion to fibrinogen; K562 CD11b/CD18 adhesion to fibrinogen, ATPlite luminescence; Mn2+ added to activate the integrin; inhibition, % at 10 µM; hit rate 0.54% among 93,000;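 active = primary inhibition of 50% or more at 10 µM, then 40% or more on retest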
CYP2C19 inh: inhibitors of human CYP2C19 | CYP2C19 Supersomes, luciferin-H EGE luminescence, 30 min | inhibition, % at 5 µM | hit rate 21% among 96,000;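 active = CYP2C19 inhibition above a set limit at 5 µM in the primary screen, cut at about 50% in these data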;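 note: plate controls were negative control wells for no effect and 2.5 mM tranylcypromine positive control for full effect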
Target sequence (P33261 whole entry, looked up): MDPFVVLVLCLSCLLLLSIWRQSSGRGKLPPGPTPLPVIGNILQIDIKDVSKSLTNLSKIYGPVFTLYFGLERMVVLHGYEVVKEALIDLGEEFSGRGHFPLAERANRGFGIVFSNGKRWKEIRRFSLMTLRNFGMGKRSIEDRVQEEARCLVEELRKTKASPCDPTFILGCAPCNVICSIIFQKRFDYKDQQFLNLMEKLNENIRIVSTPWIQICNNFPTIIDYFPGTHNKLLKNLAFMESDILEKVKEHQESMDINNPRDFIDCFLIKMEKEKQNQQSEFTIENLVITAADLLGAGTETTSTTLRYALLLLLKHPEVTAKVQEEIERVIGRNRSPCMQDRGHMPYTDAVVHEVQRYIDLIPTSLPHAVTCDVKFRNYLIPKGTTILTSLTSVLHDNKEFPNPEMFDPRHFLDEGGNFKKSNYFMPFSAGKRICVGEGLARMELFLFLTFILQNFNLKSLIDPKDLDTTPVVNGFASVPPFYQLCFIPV
CYP2C19 activ: cytochrome P450 2C19 (human) activation | activation factor at 5 µM | AID 1025 | 96,000 tested, under 10 active | recombinant CYP2C19, luciferin-H EGE luminescence; hits give high values; 0 = fully inhibited enzyme, 1 = untreated enzyme;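 active = activation factor of at least 2 at 5 µM in the primary screen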;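 note: 0 = wells with 2.5 mM tranylcypromine and 1 = vehicle-only wells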
CYP2C9 inh: human CYP2C9 inhibition | hit rate 20% among 96,000 | P11712 | inhibition, % at 5 µM | CYP2C9 Supersomes, luciferin-H conversion, luminescence;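 active = blocking of liver enzyme CYP2C9 beyond about 50% at 5 µM, limit read from the data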
CYP2C9 act: activators of human CYP2C9; P11712; recombinant CYP2C9, luciferin-H conversion, luminescence; hits give high values; factor 1 = untreated enzyme, 0 = blocked; activation factor at 5 µM; hit rate 1.4% among 96,000;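 active = activation factor of 2 or more for CYP2C9 at a 5 µM dose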;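 note: 0 = sulfaphenazole-blocked wells and 1 = vehicle-only wells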
Mac1 fbg enh: CD11b/CD18-fibrinogen binding enhancement; AID 1499; K562 CD11b/CD18 adhesion to fibrinogen, ATPlite luminescence; activation, % at 10 µM; hit rate 0.07% among 93,000;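 active = 10 µM primary screen giving 50% or more activity, confirmed by 40% or more on retest at that dose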
An asterisk follows results filed as active; . = no result given.

SMILES	Mac1 fbg inh	CYP2C19 inh	CYP2C19 activ	CYP2C9 inh	CYP2C9 act	Mac1 fbg enh
CCN(C(=O)c1cc(Cl)ccc1OC)c1ccccc1	-11.1	72.5*	0.3	44.9	0.6	1.8
CC(C(=O)NCc1ccc2c(c1)OCO2)N1c2cccc3cccc(c23)S1(=O)=O (centres undefined)	.	82.2*	0.2	-166.2	2.7*	.
CC1(C)NC(=O)N(CCCSc2ccc(Cl)cc2)C1=O	5.0	93.0*	0.1	62.3*	0.4	-3.0
Cc1csc(NC(=O)CSc2ncn(-c3ccccc3)n2)n1	1.4	18.9	0.8	20.1	0.8	-2.1
Cc1csc(NC(=O)c2sc3nc(-c4cccs4)ccc3c2N)n1	-7.8	58.8*	0.4	81.2*	0.2	-0.1
COc1ccc(S(=O)(=O)N2CCCCCC2)cc1	2.1	51.0*	0.5	-11.7	1.1	-6.0
Cc1csc(SCC(=O)c2cc(C)n(Cc3cccs3)c2C)n1	92.7	83.6*	0.2	50.1*	0.5	-8.4
O=C1CCCN1CCNC(=S)Nc1ccccc1	0.7	18.9	0.8	52.2*	0.5	1.3
CCOC(=O)Cn1c(CN2CCOCC2)nc2c1c(=O)n(C)c(=O)n2C	5.6	-16.2	1.2	-16.9	1.2	-6.2
O=c1c2cnn(-c3ccccc3)c2ncn1Cc1cccc(Cl)c1	-24.3	-10.3	1.1	2.5	1	-0.1
CC1=NC(=O)C(N=Nc2cccc(O)c2)N1c1ccccc1 (centres undefined)	7.9	19.6	0.8	39.0	0.6	-2.1
Cc1ccc(NC(=O)c2cnn(-c3ccccc3)c2NC(=O)c2ccco2)cc1	-9.5	14.4	0.9	34.7	0.7	-2.5
C=CCn1c(-c2cc(Cl)ccc2OC)n[nH]c1=S	-6.3	82.2*	0.2	50.2*	0.5	2.4
CCOC(=O)Cc1cc(=O)c2c(=O)n(-c3ccccc3)[nH]c2[nH]1	-10.8	5.1	0.9	4.8	1	2.8
CCN(CC)C(=O)C1CCCN(C(=O)Nc2ccccc2)C1 (centres undefined)	-4.4	44.7	0.6	21.0	0.8	-2.7
COc1cccc(-c2nnc(SCC(N)=O)n2-c2ccc(Cl)cc2)c1	-9.3	16.8	0.8	21.3	0.8	0.1
CC(C)(C)/C(O)=C(/C#N)c1nc2ccccc2[nH]1	-22.2	39.1	0.6	63.5*	0.4	1.4
CCc1ccc(-c2nc(CCl)cs2)cc1	15.7	.	.	.	.	-1.7
O=S(=O)(N/N=C\C=C\c1ccccc1)c1ccc(Cl)cc1	9.7	36.5	0.6	95.8*	0	1.1
COc1ccc(OC)c(NC(=O)N[C@@H](Cc2ccccc2)C(=O)O)c1	2.8	-3.7	1	-5.7	1.1	-1.2
COc1cccc(NC(=O)N(CCCN2CCOCC2)C(C)c2cc3ccccc3o2)c1 (centres undefined)	-2.1	46.4	0.5	51.6*	0.5	1.1
Cc1csc(SCC(=O)c2c(N)n(C)c(=O)n(C)c2=O)n1	-5.3	8.8	0.9	3.5	1	-0.6
Cc1ccc2[nH]c(=O)c3cc(C(=O)N4CCN(C(=O)c5ccco5)CC4)sc3c2c1	7.6	-3.0	1	10.3	0.9	-5.9
Cc1cc(C)nc(N2CCC(C(=O)NCc3cccc(C(F)(F)F)c3)CC2)n1	-9.4	-1.3	1	-58.0	1.6	0.2
NS(=O)(=O)c1ccc(NC(=O)CSc2nnc(-c3cnccn3)n2-c2ccccc2)cc1	2.4	-16.7	1.2	-25.6	1.3	-1.9
SMILES	Mac1 fbg inh	CYP2C19 inh	CYP2C19 activ	CYP2C9 inh	CYP2C9 act	Mac1 fbg enh
CCOC(=O)c1c(-c2ccc(C)o2)csc1NC(=O)CN1CCOCC1	-27.7	54.0*	0.5	72.1*	0.3	-0.9
CS(=O)(=O)n1nc(-c2ccc(Cl)cc2)nc1SCc1ccccc1	40.1	51.3*	0.5	68.6*	0.3	-5.9
C#CCSc1nncn1C(=O)/C=C/c1ccccc1	.	-11.4	1.1	1.6	1	.
CCOc1ccc(N=c2oc3cc(O)ccc3cc2C(=O)NCC2CCCO2)cc1 (centres undefined)	5.9	-22.5	1.2	42.3	0.6	13.3
CCOC(=O)C1=C(C)Nc2nc(SCc3cccnc3)nn2C1c1ccc(OC)cc1 (centres undefined)	0.2	26.3	0.7	66.0*	0.3	-3.7
COc1ccc(CCC(C)NCC2CCCCC2)cc1 (centres undefined)	-19.2	.	.	.	.	-3.7
CC(C)N(O)C(=O)NC(C)(C)C	.	-3.2	1	8.4	0.9	.
CCC(c1nnc(SCC(=O)NCCc2ccc(Cl)cc2Cl)o1)N(C)C (centres undefined)	10.7	79.4*	0.2	58.2*	0.4	-1.5
